Only some compounds are listed: those with a hit (about 1.3% of all), similar ones and a draw of the others.
IL2 activator: activates IL-2 in a cell-based reporter assay. activation, % (series mostly up to about 46 µM). AID 652025. IL-2 activation reporter assay, cell-based qHTS; stimulated with anti-CD3/CD4/CD28 beads; in transgenic mouse T cells. 0.065% of 360,000 active; in the data active means activation above about 50%; inconclusive means mostly about 30% to 49%; further: 0% is about no effect
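Readout is EGFP and DsRed signal by fluorescent plate cytometry after 18 h at 37 degrees C. Transgenic mouse T cells (750/well) received compound for 60 min before bead stimulation (anti-CD3, anti-CD4, anti-CD28); memory T cells served as non-tolerant control.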
p53 reactivator: mutant p53 re-activation in reporter cells. 0.063% of 320,000 active. H1299 p53-A138V BP100-luciferase reporter, luminescence, 24 h. Potency, µM (highest dose often 92.2 µM), inactives show at the top dose activity change, positive = activation, actives largely listed as activators; further: potency means the concentration at half of the fitted maximal effect; % of control where 0% means no effect; nearly all actives have a fitted effect of over 45% in size
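p53-null H1299 cells stably carrying temperature-sensitive p53-A138V and a BP100-luciferase reporter were pinned with compounds (4-point, 1:5 series) and held 24 hrs at 37 deg C. Luminescence was read 10 min after detection reagent.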
TCR act: T cell receptor activation | primary human leukocytes, anti-CD3, IL-2 HTRF, 48 h | Potency, µM (doses to about 9.22 µM), without a hit: top-dose activation of IL-2 secretion, most hits filed as activators | 330,000 tested, under 10 active; further: % of control where 0% means no effect
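Human primary leukocytes + a-CD3 beads + cpd, 48 hr; IL-2 in supernatant by HTRF (ex 320nm / em 665nm). No co-stimulatory signal supplied.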
Mito fusion act: inhibitors of mitochondrial division or activators of mitochondrial fusion | S. cerevisiae fusion-defective mutant growth rescue, CellTiterGlo 48 h | Potency, µM (titrated, usually from 46.1 µM), inactives show at the top dose growth rescue (activation), actives largely listed as activators | 0.23% of 320,000 active; further: potency means the concentration at half of the fitted maximal effect; % of control where 0% means no effect; nearly all actives have a fitted effect of over 45% in size
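Compounds are tested for their ability to restore growth of mitochondrial fusion-defective yeast strains at non-permissive 37C in YPEG medium over 48 hours. Viability is quantified by luciferase luminescence.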
BRCA1 expr up: activators of BRCA1 expression. MCF7-BRCA1-FFLuc reporter, luminescence, 48 h; response scale: scaled: vehicle 0%, 10 µM genistein 100%. Potency, µM (top dose mostly 46.1 µM), without a hit: at the top dose activation, usual class: activators. 1.1% of 380,000 active; further: potency means the concentration at half of the fitted maximal effect; nearly all actives have a fitted effect of over 80% in size
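MCF7-BRCA1-FFLuc, 2000 cells/well; 2 h attach, 37 °C/5% CO2; compound 48 h; luciferase substrate 15 min; luminescence end-point. Norm. to genistein 10 microM max activation and DMSO; concentration-response curves fitted.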
An asterisk follows results filed as active; ? = inconclusive; . = no result given; [ ] = dose if it differs, or a comment. Unless noted, the call rests on the fitted dose curve; in most records, active means well fitted curve in the direction sought with a large enough effect; inconclusive means small, poorly fitted or top-dose-only effect, or another doubt; inactive means no such curve, though single readings can be large; an effect the other way counts as inactive or inconclusive.

SMILES	IL2 activator	p53 reactivator	TCR act	Mito fusion act	BRCA1 expr up
O=C(Nc1ccccc1)OCC1CCCN2CCCCC12 (stereo not given)	-1.6	-2.8%	3.8%	5.4%	8.3%
COc1ccc(NC(=O)N2CCc3ccccc3C2)cc1	0.7	26.2%	17.4%	1.0%	7.94µM*
CC(C)(C)c1cccc(Cn2nnc3ccccc32)c1O	-0.8	-2.2%	1.7%	20µM*	6.0%
Cc1ccc2c(CNCCc3ccco3)c(C(=O)O)n(Cc3ccc(F)cc3)c2c1	.	.	.	.	-12.4%
Cc1ccc(C(=O)N/C(=C\c2ccccc2)C(=O)OCc2ccccc2)cc1	-1.2	?	-0.5%[46.1 µM]	28.7%	7.94µM*
N#Cc1cc2ccccc2nc1N	-2.9	2.7%	-0.6%	2.8%	14.1%
CCCCNC(=O)C(CC)n1c(SCc2cccc(F)c2)nc2ccncc21 (stereo not given)	.	.	.	.	-27.1%
CC1Oc2ccccc2C=C1/C=N/NC(=O)c1ccccc1 (stereo not given)	-3.4	?	-7.2%[46.1 µM]	?	3.16µM*
O=[N+]([O-])c1ccccc1S(=O)(=O)N1CCN(c2nc(-c3cccs3)nc3ccccc23)CC1	.	.	.	.	0.0%
CN(C)c1ccc(/C=C/c2ccnc3ccc(N)cc23)cc1	.	.	.	.	-37.7%
COc1ccc2nccc(/C=C/c3ccc(N(C)C)cc3)c2c1	.	.	.	.	-27.3%
Cn1cccc1C(=O)OCC(=O)N1CCc2ccccc21	0.0	?	.	.	10µM*
Cc1ccc(S(=O)(=O)N2CCN(c3nc(-c4cncn4C)nc4ccccc34)CC2)cc1	.	.	.	.	-31.5%
O=C(Nc1nc2ccccc2s1)c1ccc2sc([C@H]3C[C@H](O)[C@@H](CO)O3)nc2c1	0.8	.	.	.	?
C(=C\c1ccccc1)/CNn1cnnc1	1.6	7.4%	2.7%[46.1 µM]	1.7%	-0.9%
Cc1ccc(CNc2ncnc3[nH]ncc23)o1	.	.	.	.	-41.1%
COc1cc(C=C(c2nc3ccccc3s2)c2nc3ccccc3s2)ccc1O	-2.3	6.5%	-8.1%[46.1 µM]	15.8µM*	-33.2%
CC(=O)c1cccc(NC(=O)Cc2ccc(NC(=O)N3CCCCc4ccccc43)cc2)c1	.	.	.	.	0.0%
CC1CN(c2ncnc3c2cnn3-c2ccc(Cl)cc2)CC(C)O1 (stereo not given)	2.6	?	-0.3%	3.1%	3.16µM*
N/C(=N/OC(=O)c1ccccc1F)c1nonc1N	-0.6	10.9%	-4.7%	7.0%	?
CCCCN(C)CCNC(=O)CCNC(=O)Cn1ccc2ccccc2c1=O	-1.1	1.9%	-1.8%	17.8µM*	0.0%
O=S(=O)(c1ccc(F)cc1)N1CCN(c2nc(-c3ccccc3)nc3cc(Cl)ccc23)CC1	.	.	.	.	3.4%
Cc1ccc(/C=N/NC(=O)c2ccc3c(c2)OCCO3)s1	-2.0	11.8%	-34.8%	-2.6%	2.51µM*
Cc1cc(/C=C2/C(=O)NN(c3ccccc3)C2=O)c(C)n1-c1ccc(O)cc1	-2.2	17.9%	-5.9%[46.1 µM]	-1.4%	11.7%
CCOc1cnc(-c2ccc(OC)cc2)o1	-1.4	?	-7.4%	0.2%	7.94µM*
SMILES	IL2 activator	p53 reactivator	TCR act	Mito fusion act	BRCA1 expr up
Cc1ccc(CC(=O)N/N=C/c2ccc3c(c2)OCO3)cc1	-2.5	4.1%	-5.5%	-0.5%	8.91µM*
COc1cccc(/C(C)=N/N=C(\C)c2cccc(OC)c2)c1	0.8	.	-1.6%	-5.6%	3.16µM*
COCc1ccc(C(=O)N(C)CC2CCCN(CCc3ccc(OC)cc3)C2)o1 (stereo not given)	-1.3	?	0.5%	5.7%	12.6µM*
Cc1ccc(SCCNC(=O)/C=C/c2ccc([N+](=O)[O-])cc2)cc1	-0.2	2.6%	-0.4%[46.1 µM]	15.8µM*	-25.5%
CCCCCCNc1ccc(/C=C/c2ccnc3ccccc23)cc1	.	.	.	.	-23.7%
Cc1cccc(CC(C)NC(=O)c2cc(COc3ccc(C)c(C)c3)on2)n1 (stereo not given)	-5.3	9.7%	-6.4%	-2.5%	81.4%
S=c1[nH]nc(-c2ccncc2)n1/N=C/c1cn(-c2ccccc2)nc1-c1ccccc1	3.3	-2.7%	0.6%	6.7%	12.6µM*
COc1cccc(/C=c2/[nH]c(=O)/c(=C\c3cccc(OC)c3OC)[nH]c2=O)c1OC	.	.	.	.	-3.7%
Fc1ccc2[nH]c3c(NCc4ccco4)ncnc3c2c1	.	.	.	.	-45.2%
CC(C)c1nnc(NC(=O)COc2ccc3c(c2)OCO3)s1	0.4	?	-3.5%	-11.0%	11.2µM*
OCCCNc1c2c(nc3cc(-c4ccc(Cl)cc4)nn13)CCC2	0.5	3.0%	2.0%	14.1µM*	49.1%
Cc1cc(C)n2nc(-c3cccc(Br)c3)cc2n1	-1.2	.	1.5%	1.7%	32.7%
CC(C)(C)C(=O)Nc1ccc2c(c1)C(=O)C(=O)c1ccccc1-2	.	.	.	.	-31.1%
O=C(Nc1cnc2ccccn2c1=O)c1ccc(F)cc1	2.2	?	-1.8%	2.3%	?
Cc1ccc(-c2nc3ccccc3[nH]2)cc1NC(=O)c1ccco1	1.1	8.4%	-3.3%	1.7%	47.6%
N/C(=N\OC(=O)c1ccc2c(c1)OCO2)c1ccc(Cl)cc1	0.0	?	-0.4%	11.3%	8.91µM*
COc1ccc(CNC(=O)Nc2cccc(C)c2)cc1	-2.6	18.4%	6.0%	-4.3%	3.16µM*
Cc1ccc(NC(=O)c2cnccn2)cc1C	-0.9	14.2%	2.2%	-1.0%	7.94µM*
O=C1NCc2c1c1c3ccccc3[nH]c1c1[nH]c3ccccc3c21	.	.	.	.	-59.1%
Cc1cc2ccccc2c[n+]1C	.	.	.	.	-1.2%
C=C1C=C(C)n2ncc(C(=O)NCCCCCC)c2N1	.	.	.	.	12.1%
CCOC(=O)c1cnc(SCCc2ccccc2)nc1N	-4.4	?	0.3%	10.5%	?
O=C(CSc1ncccc1C(=O)Oc1ccccc1Cl)Nc1ccccc1Cl	.	.	.	.	11.2µM*
CCOc1cccc(-c2cnc3cccnn23)c1	-0.8	.	.	.	8.91µM*
COc1cc(/C=N/N2CCOCC2)ccc1OCc1ccccc1	-0.8	16.0%	5.6%	5.7%	7.94µM*
SMILES	IL2 activator	p53 reactivator	TCR act	Mito fusion act	BRCA1 expr up
Cn1cccc1CNC(=O)Nc1ccc(Cl)c(Cl)c1	1.3	21.8%	0.0%	1.1%	2.24µM*
Fc1ccc(N/N=C/c2cccnc2)c(F)c1	2.1	0.0%	0.0%	0.3%	5.62µM*
N#Cc1ccc2sn(-c3ccccc3)c(=O)c2c1	0.9	.	.	.	11.2µM*
Nc1c(C(=O)N/N=C/c2cccnc2)oc2nc(-c3ccccc3)cc(-c3ccco3)c12	318.4*	-1.7%	-53.8%	1.5%	-23.3%
NC(=NCc1ccco1)NC(=O)c1ccc(Cl)cc1	-0.9	29.5%	-2.1%	-3.4%	11.2µM*
Cc1cc(C)cc(-n2nnc(C(=O)NCc3ccco3)c2N)c1	-3.2	0.3%	-2.2%[46.1 µM]	-1.5%	1.1%
